Compound activity from PubChem.
ALDH1A1 inh: ALDH1A1 (human) enzyme inhibition; Purified ALDH1A1, NADH fluorescence, propionaldehyde substrate; Potency, µM (doses to about 75.3 µM), inactives show at the highest dose activity, negative = inhibition, actives largely listed as inhibitors; actives 7.3% (n = 220,000);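 note: potency is the fitted concentration of half-maximal effect; plate controls were no enzyme wells and a reference inhibitor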
IMPase inh: membrane-permeable compound that blocks inositol monophosphatase. AID 901. 120,000 tested, under 10 active. CHO-M1 cells, IP1 accumulation, HTRF TR-FRET ratio. inhibition (IP1 accumulation), % at 46.1 µM; active = well fitted curve in the direction sought with a large enough effect in the signal ratio, not every such curve was filed as active; inconclusive = small, poorly fitted or top-dose-only effect, or a change in a side signal; inactive = no such curve, though single readings can be large or run the other way; the % refers to the signal ratio;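 note: cells stimulated with carbachol in lithium chloride buffer; plate controls were DMSO basal wells for no effect and reference inhibitor wells for full effect; higher means more IMPase inhibition seen as more IP1 and lower FRET ratio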
Target sequence (P97697 whole entry, looked up): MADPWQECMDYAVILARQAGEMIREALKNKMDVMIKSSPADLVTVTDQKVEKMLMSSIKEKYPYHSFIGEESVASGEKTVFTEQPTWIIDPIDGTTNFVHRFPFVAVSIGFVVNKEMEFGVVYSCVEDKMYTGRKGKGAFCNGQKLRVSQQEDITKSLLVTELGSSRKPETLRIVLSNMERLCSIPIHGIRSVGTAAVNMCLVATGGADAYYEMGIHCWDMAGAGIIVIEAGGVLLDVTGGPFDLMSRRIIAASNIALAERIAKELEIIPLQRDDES
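Seeded CHO-M1 cells were dosed with compound at up to 46 uM, stimulated with carbachol for 30 min, then lysed in IP-One detection reagents. Higher IP1 lowers the TR-FRET signal.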
KinaseGlo FLuc: blocks Kinase-Glo luciferase, a counter-screen artifact. Q27757. Kinase-Glo luciferase, ATP luminescence, 8 min. Potency, µM (titrated, usually from 38.3 µM), for inactives: top-dose activity change, negative = inhibition, usual class: inhibitors. actives 0.28% (n = 200,000). AID 1379; active = well fitted inhibition curve with a large enough effect; inconclusive = small, poorly fitted or top-dose-only effect; note: potency is the fitted concentration of half-maximal effect; nearly all actives have a fitted effect of over 60% in size
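Substrate mix (final 50 mM imidazole pH 7.2, 50 mM KCl, 7 mM MgCl2, 10 uM ATP, 0.01% Tween 20, 0.05% BSA) plus pin-tool compound, then Kinase-Glo detection mix; 8 min ambient, luminescence read.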
HPGD inh: inhibitors of human 15-hydroxyprostaglandin dehydrogenase (HPGD) | AID 894 | Potency, µM, for the others: at the highest dose activity change, negative = inhibition, hits mostly inhibitors | purified HPGD, NADH fluorescence kinetic, PGE2 substrate | actives 4.3% (n = 150,000) | P15428; note: potency is the fitted concentration of half-maximal effect
Target sequence (P15428 whole entry, looked up): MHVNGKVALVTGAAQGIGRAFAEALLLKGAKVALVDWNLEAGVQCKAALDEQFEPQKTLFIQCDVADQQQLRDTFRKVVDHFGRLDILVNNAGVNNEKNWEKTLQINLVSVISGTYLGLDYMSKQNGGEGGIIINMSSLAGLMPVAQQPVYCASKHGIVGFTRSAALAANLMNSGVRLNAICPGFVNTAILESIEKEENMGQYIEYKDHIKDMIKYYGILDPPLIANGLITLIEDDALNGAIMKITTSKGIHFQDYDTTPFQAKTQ
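20 nM HPGD preincubated 15 min at room temperature with compound in 50 mM Tris-HCl pH 8, 0.01% Tween 20. Started with 1 mM NAD+ and 30 uM prostaglandin E2; NADH fluorescence (360/450 nm) read 5 times over 30-s intervals, last minus first.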
Lamin A splicing: changes lamin A minigene splicing in HeLa cells; HeLa LMNA splicing GFP/RFP minigene ratio, 48 h; Potency, µM (top dose mostly 46.1 µM), for the others: at the top dose ratio change, negative = inhibition, usual class: inhibitors; actives 0.01% (n = 200,000); AID 1487; active = well fitted inhibition curve with a large enough effect in the signal ratio, with a control signal flat, not every such curve was filed as active; inconclusive = small, poorly fitted or top-dose-only effect, or effect the other way, or a change in a side signal; the % refers to the signal ratio; note: potency is the fitted concentration of half-maximal effect
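Read-out is the ratio of GFP to DsRed2 object intensity, acquired by 488 nm laser-scanning cytometry on HeLa lamin A-EGFP minigene reporter cells. Compound incubation 48 hrs at 37 °C in Opti-MEM with 2% FBS; DMSO 0.5% final.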
PNC inhibitor: blocks assembly of the perinucleolar compartment. PC3M PTB-GFP, PNC prevalence imaging, 16 h; active compounds read low. AID 2417. actives 3.1% (n = 140,000). activity change (PNC), negative = inhibition, % at 10 µM;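 active = readout at or below -70, meaning at least 70% loss of cells showing the perinucleolar compartment, a nuclear body marking cancer cells; inconclusive = readout between -30 and a set limit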;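 note: plate controls were DMSO wells for no effect and camptothecin positive control wells for full effect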
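PC3M cells stably expressing PTB-GFP, 750–1000 cells/well, treated 16 h at 37 °C with compound (23 nl of library stock), in duplicate. After paraformaldehyde fixation and Hoechst stain, imaged at 20x; PNC prevalence scored by image analysis.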
Numbers without * were called inactive; ? = inconclusive; . = not tested or not shown; [ ] = remark or other dose. In the library only some 10% were active in any assay of this set; here they are far more common. Unless noted, calls come from the whole dose curve; as a rule, active = well fitted inhibition curve with a large enough effect (not every such curve was filed as active); inconclusive = small, poorly fitted or top-dose-only effect, or another doubt; inactive = no such curve, though single readings can be large or run the other way. Unless noted, % is set by controls: 0 for no effect and ±100 for the full control effect.

SMILES | ALDH1A1 inh | IMPase inh | KinaseGlo FLuc | HPGD inh | Lamin A splicing | PNC inhibitor
Cc1cccc(OCC(=O)Nc2cccc(C(=O)OCc3cc(=O)n4nc(C(C)C)sc4n3)c2)c1 | . | . | . | . | -13%[46 µM] | .
CCn1ncc(C(=O)Nc2cccc(Cl)c2)c1C | -1% | . | -2% | -4% | 0% | -89*
CC(C)CN1CC[C@@]2(CCCN(C(=O)c3cc(C(F)(F)F)cc(C(F)(F)F)c3)C2)C1 | 5% | . | -2% | 1% | . | .
COc1ccc(NC(=O)c2cc(-c3cc(C)ccc3O)n[nH]2)cc1Cl | 6% | -2 | -1% | 3.2µM* | 1% | -25
Cn1cc(Cl)c(C(=O)NC(=S)Nc2sc3c(c2C#N)CCCCC3)n1 | ? | . | 5% | 10µM* | -17% | 15
COC(=O)c1ccc(Nc2ncnc3c2nc2n3CCCC2)cc1 | . | . | . | . | 6%[46 µM] | .
O=C(CSc1nnc(-c2ccccc2Cl)o1)N1CCCc2ccccc21 | . | 14 | . | . | . | .
COc1ccc(Cl)cc1NC(=O)c1sc(-n2nc(C)c(Cc3ccccc3)c2C)nc1C | . | . | . | . | 1%[46 µM] | .
Oc1ccc(/C=N/N=C(c2ccccc2)c2ccccc2)c(O)c1O | 7.1µM* | -5 | 5% | 16µM* | ? | -28
COc1ccc(-n2nnnc2SCC(=O)NCc2ccco2)cc1OC | 0% | -10 | -5% | -18% | 3% | 25
CCOC(=O)c1ccc(Nc2nnc(C(C)(C)C)c(=O)[nH]2)cc1 | 14µM* | 3 | . | . | ? | 19
CN(C)C(=O)C1(c2ccccc2)CCN(S(=O)(=O)c2ccccc2)CC1 | -6% | 0 | -2% | -9% | -1% | 19
COc1ccccc1C(=O)Nc1c(C(=O)N2CCN(c3ccccc3F)CC2)oc2ccccc12 | . | . | . | . | -17%[46 µM] | .
Cc1cccc(NC(=S)Nn2cnnc2)c1C | 7.9µM* | . | 2% | . | . | .
Cc1nc(-c2ccccc2)sc1C(=O)/C=C/c1ccc(Cl)cc1 | 3.2µM* | 1 | -1% | -11% | ? | 29
CCC(CC)C(=O)OCc1cc(=O)n2nc(C3CC3)sc2n1 | . | . | . | . | -12%[46 µM] | .
Cc1cccc(NC(=S)NNC(=O)c2ccccc2OC(F)F)c1 | 9.5µM* | -3 | -1% | -11% | ? | 10
CCCCSc1nc2c(c(=O)[nH]1)CCC2 | -12% | 4 | -6% | 28µM* | 5% | 35
CN(C)c1ccc(C2N([C@H](C#N)c3ccc(N(C)C)cc3)CCCN2[C@@H](C#N)c2ccc(N(C)C)cc2)cc1 (some centres undefined) | 1µM* | . | 0%[7.66 µM] | -7% | . | .
COc1ccc(CCNC(=O)C(C)n2c(=O)cc(-c3ccccc3)c3c(C)nn(C)c32)cc1OC (centres undefined) | . | . | . | . | 1%[46 µM] | .
Cc1ccc(S(=O)(=O)NCCCCCC(=O)Nc2ccccc2)cc1 | 11µM* | . | -1% | -2% | ? | 39
CS(=O)(=O)N1CCC(C(=O)N2CCN(Cc3ccccc3)CC2)CC1 | ? | . | 1% | . | . | .
CCCCCC/C(C)=C1/SC(=S)NC1=O | ? | 3 | -4% | 13µM* | 7% | 74
COc1ccc(C(=O)c2cnc3ccccc3c2-c2ccccc2)cc1 | 1.4µM* | 10 | 0% | ? | 5% | 72
Cc1cc(C(=O)CCl)c(C)n1CCc1ccccc1 | 0.032µM* | . | 2% | . | ? | .
SMILES | ALDH1A1 inh | IMPase inh | KinaseGlo FLuc | HPGD inh | Lamin A splicing | PNC inhibitor
O=C(Cn1[nH]c(=O)c2ccccc2c1=O)Nc1cccnc1 | 5% | . | 2% | . | . | .
C/[N+]([O-])=C\C1C(=O)CC(C)(C)CC1=O | ? | . | -1% | . | 9%[46 µM] | .
O=C(Nc1ccc(Cl)cc1)C1CCC(=O)N1Cc1ccccc1Cl (centres undefined) | 7% | 0 | 2% | -12% | 19% | -90*
Cc1cnc(CNc2cc(-c3ccoc3)ncn2)cn1 | ? | . | -4% | -19% | 1% | .
Cc1ccc(-c2nn3c(C)nnc3s2)cc1NC(=O)c1ccc(-c2ccc(Cl)cc2Cl)o1 | ? | -1 | -2% | ? | 6% | 4
CC(C)=CCN1CCN(Cc2cnc(N3CCCC3)s2)CC1CCO (centres undefined) | 13% | . | 2% | . | 1%[46 µM] | .
O=C1CN(C(=O)COC(=O)c2ccc[n+]([O-])c2)c2ccccc2N1 | 0% | . | 2% | . | 13%[46 µM] | .
O=C(Nc1cccc(F)c1)N1CCC2(CC1)CCN(C(=O)c1ccco1)CC2 | 1% | . | 0% | -4% | . | .
FC(F)(F)c1ccc(C2Nc3cccc4cccc(c34)N2)cc1 | ? | . | 1% | . | -2%[46 µM] | .
CCOc1ccc(CC(=O)NCCc2csc(-c3ccc(C(F)(F)F)cc3)n2)cc1 | . | . | . | . | -1%[46 µM] | .
O=C(CP(=O)(c1ccccc1)c1ccccc1)N/N=C/c1cc(Br)cc(Br)c1O | -2% | -11 | 2% | 0.14µM* | ? | -30
COc1cc(NC(=O)c2ccccc2F)c(OC)cc1NC(=O)CN1CCOCC1 | 25µM* | . | 1% | . | -22%[46 µM] | .
Cc1cc(C)n(CC(=O)n2c(C)c(C)c3ccccc32)n1 | 2% | 3 | 1% | -13% | -2% | 248
Cc1cccc(OCCNc2cc(N3CCN(C)CC3)ccc2[N+](=O)[O-])c1 | -9% | . | 1% | -23% | -14% | 8
CCOCCn1c(N2CCN(c3ccccc3)CC2)nc2c1c(=O)[nH]c(=O)n2C | -10% | . | -16% | . | . | .
O=C(COC(=O)c1cccc(S(=O)(=O)NCc2ccccc2)c1)c1ccccc1 | -11% | . | 3% | 20µM* | ? | 57
O=C1CCC/C(=N/Nc2ccc(Cl)cc2)C1 | 1.6µM* | . | -5% | . | ? | .
COC(=O)N1C2=C(c3ccccc3[C@@H]1CC(=O)Nc1ccc(Br)cc1)[C@@H]1C(=O)N(c3ccccc3)C(=O)[C@@H]1[C@H](C)C2 | ? | . | -4%[7.66 µM] | -13% | -13%[9.22 µM] | .
COc1cc(N=C2C(=O)N3CCCc4cccc2c43)cc(OC)c1 | 0.63µM* | . | -3% | -9% | 0% | -104*
COc1ccc(OCc2nnc(SCc3ccc(C(=O)O)cc3)o2)cc1 | 13% | . | -6% | . | . | .
N#Cc1cc2ccccc2nc1SCc1ccccn1 | -7% | 2 | 7% | 25µM* | 4% | -5
CCOC(=O)C1(CCOc2ccccc2)CCN(Cc2cnc(C)s2)CC1 | 16µM* | . | . | . | . | .
O=C(/C=C/c1ccco1)OCc1nnc(-c2ccc(Cl)cc2)o1 | 25µM* | . | 0% | . | ? | .
CCOC(=O)C1=C(c2ccccc2)NC(=S)NC1c1cccc([N+](=O)[O-])c1 (centres undefined) | 0.89µM* | -4 | . | . | -11% | -20
